Source: PubChem BioAssay (EPA / NIEHS)
Results filed as inconclusive are left out. Active and inactive are the calls of the source. How the source made its calls, unless noted: active means hit-call score of the fitted dose curve at least 0.9, where 1 is the maximum; inactive means score below 0.9.

Assays:
[1] = target: Hepatocyte nuclear factor 3-beta (Homo sapiens) (UniProt Q9Y261); experiment: ATG_FoxA2_CIS: Attagene CIS-FACTORIAL HepG2 Assay for human Forkhead box A2 (FOXA2) (AID 2282942); conditions: HepG2 cis-reporter transcription factor activity, 24 h; actives raise or lower the signal
How it was run: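 Endogenous transcription factor activity was read in HepG2 cells carrying transiently transfected cis-promoter reporter units. After 24 h dosing, reporter mRNA was quantified by RT-PCR and capillary electrophoresis, and values fitted bidirectionally versus DMSO.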

[2] = target: Heat shock factor protein 1 (Homo sapiens) (UniProt Q00613); experiment: ATG_HSE_CIS: Attagene CIS-FACTORIAL HepG2 Assay for human Heat Shock Transcription Factor 1 (HSE) (AID 2282953); conditions: HepG2 HSE cis-reporter, Attagene RNA transcription; actives raise or lower the signal
How it was run: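 HepG2 cells transfected with cis-promoter reporter units sensing endogenous transcription factor activity; reporter mRNA quantified 24 h post-dose by RT-PCR and capillary electrophoresis of 6-FAM-labelled products. Bidirectional fitting against DMSO.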

[3] = ATG_RORE_CIS: Attagene CIS-FACTORIAL HepG2 Assay for human RAR-related Orphan Receptor Element (RORE) (AID 2282959); conditions: HepG2 Attagene cis-factorial RORE reporter, mRNA; actives raise or lower the signal
How it was run: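 Cells were HepG2 carrying transfected cis-regulated reporter constructs, dosed for 24 hours. Total RNA was reverse-transcribed and reporter cDNA amplified, fluorescently labeled and sized by capillary electrophoresis. Activity was fitted bidirectionally relative to DMSO.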

[4] = ATG_Sox_CIS: Attagene CIS-FACTORIAL HepG2 Assay for human SRY-box transcription factor (SOX) (AID 2282960); conditions: HepG2 Attagene cis-factorial SOX reporter, mRNA; actives raise or lower the signal
How it was run: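 Transient MRTU transfection of HepG2; 24 h compound incubation; TriZol RNA, oligo(dT) RT, PCR, 6-FAM primer extension, HpaI cut, CE. Bidirectional fit, DMSO = baseline.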

[5] = target: Transcription factor Sp1 (Homo sapiens) (UniProt P08047); experiment: ATG_Sp1_CIS: Attagene CIS-FACTORIAL HepG2 Assay for human Specificity Protein 1 (Sp1) (AID 2282961); conditions: HepG2 Sp1 cis-reporter transcription, actives raise or lower the signal
How it was run: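 Endogenous Sp1 activity was gauged in human liver HepG2 cells bearing transfected reporter units under a cis-regulating promoter. After 24 h dosing, reporter mRNA was quantified by RT-PCR with capillary electrophoresis, and activity fitted bidirectionally versus DMSO.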

[6] = ATG_SREBP_CIS: Attagene CIS-FACTORIAL HepG2 Assay for human Sterol Regulatory Element Binding (SREBP) (AID 2282962); conditions: HepG2 Attagene cis-factorial SREBP reporter, mRNA; actives raise or lower the signal
How it was run: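 Twenty-four hours after chemical dosing of transfected HepG2 cultures, reporter RNA was converted to cDNA, amplified, end-labelled with 6-FAM and resolved by capillary electrophoresis. Responses were fitted relative to DMSO.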

[7] = target: Signal transducer and activator of transcription 3 (Homo sapiens) (UniProt P40763); experiment: ATG_STAT3_CIS: Attagene CIS-FACTORIAL HepG2 Assay for human Signal Transducer and Activator of Transcription 3 (STAT3) (AID 2282963); conditions: HepG2, Attagene cis-factorial STAT3 reporter transcription; actives raise or lower the signal
How it was run: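 Transcript-level reporter assay. HepG2 transient MRTU transfection, 24 h exposure, fluorescence detection after RT-PCR and CE; DMSO baseline.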

[8] = ATG_TA_CIS: Attagene CIS-FACTORIAL HepG2 Assay for human TA Basal Promoter (AID 2282964); conditions: HepG2 Attagene CIS-factorial TA basal promoter reporter; actives raise or lower the signal
How it was run: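 HepG2 cells transiently transfected with multiple reporter units under cis promoter elements, reporting endogenous transcription factor activity; this endpoint tracks the TA basal promoter as background control. Reporter mRNA after 24 h dosing measured by RT-PCR/capillary electrophoresis; bidirectional fits versus DMSO.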

[9] = ATG_TCF_b_cat_CIS: Attagene CIS-FACTORIAL HepG2 Assay for human T-Cell-Factor with beta-catenin (TCF/b-cat) (AID 2282965); conditions: HepG2 TCF/beta-catenin cis-reporter transcription, actives raise or lower the signal
How it was run: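 HepG2 cells transiently transfected with multiple cis-promoter-regulated reporter transcription units, so endogenous transcription factor activity is measured. Reporter mRNA read 24 hours after dosing by RT-PCR, fluorescent labelling and capillary electrophoresis; bidirectional fitting against DMSO.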

[10] = ATG_TAL_CIS: Attagene CIS-FACTORIAL HepG2 Assay for human TAL Basal Promoter (AID 2282966); conditions: HepG2 Attagene cis-factorial TAL promoter reporter; actives raise or lower the signal;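 further: background control endpoint measuring basal TAL promoter reporter mRNA not a specific factor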
How it was run: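 Readout: reporter mRNA, fluorescence by CE. System: HepG2, transient multi-reporter transfection, endogenous TF activity. Exposure: 24 h. Analysis: bidirectional, DMSO-normalized; background control.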

[11] = ATG_VDRE_CIS: Attagene CIS-FACTORIAL HepG2 Assay for human Vitamin D Receptor Element (VDRE) (AID 2282968); conditions: HepG2 VDRE cis-reporter transcription, actives raise or lower the signal
How it was run: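 RT-PCR/CE readout of reporter mRNA; HepG2, transient transfection, 24 h dosing; DMSO baseline; bidirectional analysis.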

[12] = target: Transcriptional activator Myb (Homo sapiens) (UniProt P10242); experiment: ATG_Myb_CIS: Attagene CIS-FACTORIAL HepG2 Assay for human Myeloblastosis (Myb) Proto-Oncogene Transcription Factor (AID 2282986); conditions: HepG2 Attagene CIS-FACTORIAL Myb reporter transcription; actives raise or lower the signal
How it was run: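 Steps: transfect HepG2 with cis-regulated reporter units; dose with chemical for 24 h; isolate RNA, reverse-transcribe, PCR-amplify and FAM-label reporter sequences; digest with HpaI; resolve by capillary electrophoresis. Activity fitted in both directions relative to DMSO.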

[13] = target: Nuclear respiratory factor 1 (Homo sapiens) (UniProt Q16656); experiment: ATG_NRF1_CIS: Attagene CIS-FACTORIAL HepG2 Assay for human Nuclear Respiratory Factor 1 (NRF1) Orphan Gene (AID 2282987); conditions: HepG2 NRF1 cis-element reporter, Attagene multiplex; actives raise or lower the signal
How it was run: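 Fluorescence intensity of labelled reporter cDNA fragments, resolved by capillary electrophoresis, served as readout for NRF1 cis-element activity. Transiently transfected HepG2 cells were dosed for 24 hours; activity in either direction was fitted against DMSO negative control.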

[14] = ATG_NFI_CIS: Attagene CIS-FACTORIAL HepG2 Assay for human Nuclear Factor I (NFI) (AID 2282989); conditions: HepG2 cis-regulatory reporter, NFI response element transcription; actives raise or lower the signal
How it was run: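 Endogenous TF activity in HepG2 cells transiently transfected with cis-element-driven multiplexed reporter units, read 24 h after dosing. Reporter mRNA quantified by RT-PCR, 6-FAM labelling, HpaI digestion and capillary electrophoresis; bidirectional fit versus DMSO.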

[15] = target: Myc proto-oncogene protein (Homo sapiens) (UniProt P01106); experiment: ATG_Myc_CIS: Attagene CIS-FACTORIAL HepG2 Assay for human Myelocytomatosis (Myc) Proto-Oncogene Transcription Factor (AID 2282990); conditions: HepG2, Attagene cis-reporter transcription factor activity; actives raise or lower the signal
How it was run: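 HepG2 cells transiently transfected with multiple cis-promoter-driven reporter transcription units, so endogenous TF activity is read. After 24 h compound exposure, reporter mRNA was quantified by RT-PCR, 6-FAM labelling, HpaI digestion and capillary electrophoresis; bidirectional fit versus DMSO.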

[16] = ATG_NRF2_ARE_CIS: Attagene CIS-FACTORIAL HepG2 Assay for human Nuclear Factor Erythroid 2 Related Factor 2 (NFR2) response to Antioxidant Response Elements (ARE) (AID 2282992); conditions: HepG2 Attagene ARE/NRF2 reporter, transcription factor activity; actives raise or lower the signal
How it was run: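 Cis-factorial assay: transfected HepG2 reporter library, 24 h dosing, mRNA readout via RT-PCR/CE; DMSO-referenced bidirectional analysis.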

[17] = ATG_Oct_MLP_CIS: Attagene CIS-FACTORIAL HepG2 Assay for human Octamer-Binding Transcription Factor (Oct) (AID 2282993); conditions: HepG2 Attagene cis-factorial Oct reporter, mRNA; actives raise or lower the signal
How it was run: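 HepG2 cells transiently transfected with cis-element-driven reporter transcription units (endogenous TF activity); 24 h compound exposure. Reporter mRNA quantified by RT-PCR, 6-FAM labelling, HpaI digestion and capillary electrophoresis; bidirectional fit versus DMSO baseline.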

[18] = target: Cellular tumor antigen p53 (Homo sapiens) (UniProt P04637); experiment: ATG_p53_CIS: Attagene CIS-FACTORIAL HepG2 Assay for human p53 Transcription Factor (AID 2282994); conditions: HepG2 p53 cis-element reporter, Attagene mRNA; actives raise or lower the signal
How it was run: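 Using HepG2 hepatoma cells carrying cis-acting multiplexed reporters, mRNA induction is detected after a 24 h exposure. Gain- and loss-of-signal responses are fitted relative to DMSO-treated cells.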

[19] = target: Nuclear receptor subfamily 1 group I member 2 (Homo sapiens) (UniProt O75469); experiment: ATG_PXR_TRANS: Attagene TRANS-FACTORIAL HepG2 Assay for human Pregnane X Receptor (PXR) (AID 2283008; active means hit-call score of the fitted dose curve at least 0.9, where 1 is the maximum)
How it was run: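 Fluorescence intensity of FAM-labelled, HpaI-digested reporter amplicons, separated by capillary electrophoresis, quantifies induction. HepG2 cells with PXR-Gal4 trans-reporter system were exposed 24 h; DMSO defines baseline.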

[20] = ATG_XTT_Cytotoxicity: Cytotoxicity Assessment in the Attagene TRANS-FACTORIAL HepG2 Assay (AID 2283584; active means hit-call score of the fitted dose curve at least 0.9, where 1 is the maximum)
How it was run: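 Transfect HepG2 with GAL4-UAS reporter units, dose compound, incubate 24 h, then measure viable cell number by XTT. Fit concentration response against DMSO baseline.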

Measured: outcome

Hepatocyte nuclear factor 3-beta (Homo sapiens), sequence (Q9Y261 whole entry, looked up): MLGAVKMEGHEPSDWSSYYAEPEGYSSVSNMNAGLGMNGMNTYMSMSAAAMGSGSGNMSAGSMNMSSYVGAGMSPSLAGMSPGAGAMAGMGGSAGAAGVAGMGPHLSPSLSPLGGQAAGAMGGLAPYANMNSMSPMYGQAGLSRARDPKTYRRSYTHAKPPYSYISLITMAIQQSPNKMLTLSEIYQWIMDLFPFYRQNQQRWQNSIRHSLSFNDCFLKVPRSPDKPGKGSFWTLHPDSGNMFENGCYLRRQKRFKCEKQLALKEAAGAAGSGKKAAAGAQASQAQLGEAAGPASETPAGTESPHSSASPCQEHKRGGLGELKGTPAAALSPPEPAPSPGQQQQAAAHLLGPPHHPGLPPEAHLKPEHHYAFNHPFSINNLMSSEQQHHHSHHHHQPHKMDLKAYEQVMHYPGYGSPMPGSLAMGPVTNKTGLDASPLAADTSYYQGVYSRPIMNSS
Signal transducer and activator of transcription 3 (Homo sapiens), sequence (P40763 whole entry, looked up): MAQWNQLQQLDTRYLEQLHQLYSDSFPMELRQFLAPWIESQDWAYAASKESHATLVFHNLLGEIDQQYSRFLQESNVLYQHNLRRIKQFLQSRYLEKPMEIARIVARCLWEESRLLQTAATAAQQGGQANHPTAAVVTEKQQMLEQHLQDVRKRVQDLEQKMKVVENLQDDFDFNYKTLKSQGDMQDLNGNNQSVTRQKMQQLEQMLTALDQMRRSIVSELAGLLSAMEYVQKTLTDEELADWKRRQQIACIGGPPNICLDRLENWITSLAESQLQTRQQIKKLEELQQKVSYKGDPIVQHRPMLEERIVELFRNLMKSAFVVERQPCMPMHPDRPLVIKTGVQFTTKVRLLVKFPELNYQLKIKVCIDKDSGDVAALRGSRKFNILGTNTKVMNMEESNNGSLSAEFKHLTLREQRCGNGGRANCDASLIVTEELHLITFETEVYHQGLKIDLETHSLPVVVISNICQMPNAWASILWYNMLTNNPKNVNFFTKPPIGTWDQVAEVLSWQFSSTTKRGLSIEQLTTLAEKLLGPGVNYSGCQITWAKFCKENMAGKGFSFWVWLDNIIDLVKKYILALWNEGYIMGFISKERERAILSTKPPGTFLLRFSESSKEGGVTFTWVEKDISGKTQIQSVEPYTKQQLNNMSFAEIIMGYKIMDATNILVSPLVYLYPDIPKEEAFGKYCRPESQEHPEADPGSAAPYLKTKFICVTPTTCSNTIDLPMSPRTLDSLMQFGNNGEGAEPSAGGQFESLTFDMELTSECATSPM
Cellular tumor antigen p53 (Homo sapiens), sequence (P04637 whole entry, looked up): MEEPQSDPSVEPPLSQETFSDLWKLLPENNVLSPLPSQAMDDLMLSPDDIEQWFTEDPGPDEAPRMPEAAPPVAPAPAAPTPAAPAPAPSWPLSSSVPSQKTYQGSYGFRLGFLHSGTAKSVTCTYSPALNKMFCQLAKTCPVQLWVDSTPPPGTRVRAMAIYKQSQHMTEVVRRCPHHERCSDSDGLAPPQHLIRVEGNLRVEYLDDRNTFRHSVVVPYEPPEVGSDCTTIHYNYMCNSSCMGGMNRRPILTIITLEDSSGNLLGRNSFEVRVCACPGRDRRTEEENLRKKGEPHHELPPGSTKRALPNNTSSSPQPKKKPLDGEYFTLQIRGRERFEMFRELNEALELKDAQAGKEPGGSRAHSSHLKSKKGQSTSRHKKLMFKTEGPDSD
Transcriptional activator Myb (Homo sapiens), sequence (P10242 whole entry, looked up): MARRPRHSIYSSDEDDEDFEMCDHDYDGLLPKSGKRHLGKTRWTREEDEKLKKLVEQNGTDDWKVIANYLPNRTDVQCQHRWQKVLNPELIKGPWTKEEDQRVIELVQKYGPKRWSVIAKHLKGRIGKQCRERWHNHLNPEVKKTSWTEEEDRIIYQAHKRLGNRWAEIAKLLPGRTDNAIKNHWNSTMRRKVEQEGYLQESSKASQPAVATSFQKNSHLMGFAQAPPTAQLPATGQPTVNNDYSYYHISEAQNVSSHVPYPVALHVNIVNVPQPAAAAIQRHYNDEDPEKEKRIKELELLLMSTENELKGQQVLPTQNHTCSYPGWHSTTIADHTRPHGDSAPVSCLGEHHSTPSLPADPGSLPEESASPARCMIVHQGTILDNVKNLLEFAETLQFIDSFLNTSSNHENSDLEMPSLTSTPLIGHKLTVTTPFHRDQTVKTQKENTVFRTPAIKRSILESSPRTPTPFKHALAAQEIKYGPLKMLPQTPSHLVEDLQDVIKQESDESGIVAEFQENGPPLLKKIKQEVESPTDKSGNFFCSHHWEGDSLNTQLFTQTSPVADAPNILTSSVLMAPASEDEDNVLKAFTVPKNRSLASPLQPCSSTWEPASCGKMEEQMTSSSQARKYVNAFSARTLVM
Transcription factor Sp1 (Homo sapiens), sequence (P08047 whole entry, looked up): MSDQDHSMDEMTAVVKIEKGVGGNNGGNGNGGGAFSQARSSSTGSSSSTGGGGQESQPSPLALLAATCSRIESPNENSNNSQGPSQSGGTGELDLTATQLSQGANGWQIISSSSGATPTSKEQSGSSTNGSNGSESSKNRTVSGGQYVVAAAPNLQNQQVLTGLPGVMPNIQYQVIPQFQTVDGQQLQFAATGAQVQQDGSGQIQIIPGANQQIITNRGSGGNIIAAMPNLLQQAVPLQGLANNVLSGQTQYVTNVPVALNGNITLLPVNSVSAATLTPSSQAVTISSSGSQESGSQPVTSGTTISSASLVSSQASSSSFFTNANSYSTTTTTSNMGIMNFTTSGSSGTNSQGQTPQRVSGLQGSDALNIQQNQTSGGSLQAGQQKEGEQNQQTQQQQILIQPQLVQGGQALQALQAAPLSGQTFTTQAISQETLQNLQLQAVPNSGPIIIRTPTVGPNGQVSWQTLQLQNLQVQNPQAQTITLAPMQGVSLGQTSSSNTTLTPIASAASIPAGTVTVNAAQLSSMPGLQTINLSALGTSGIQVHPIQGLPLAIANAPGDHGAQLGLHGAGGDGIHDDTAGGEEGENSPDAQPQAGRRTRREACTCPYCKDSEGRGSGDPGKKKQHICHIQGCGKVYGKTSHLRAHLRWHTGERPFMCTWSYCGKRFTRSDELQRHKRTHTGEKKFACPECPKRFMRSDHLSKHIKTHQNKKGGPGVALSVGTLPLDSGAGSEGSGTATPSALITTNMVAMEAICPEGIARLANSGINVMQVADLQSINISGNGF
Myc proto-oncogene protein (Homo sapiens), sequence (P01106 whole entry, looked up): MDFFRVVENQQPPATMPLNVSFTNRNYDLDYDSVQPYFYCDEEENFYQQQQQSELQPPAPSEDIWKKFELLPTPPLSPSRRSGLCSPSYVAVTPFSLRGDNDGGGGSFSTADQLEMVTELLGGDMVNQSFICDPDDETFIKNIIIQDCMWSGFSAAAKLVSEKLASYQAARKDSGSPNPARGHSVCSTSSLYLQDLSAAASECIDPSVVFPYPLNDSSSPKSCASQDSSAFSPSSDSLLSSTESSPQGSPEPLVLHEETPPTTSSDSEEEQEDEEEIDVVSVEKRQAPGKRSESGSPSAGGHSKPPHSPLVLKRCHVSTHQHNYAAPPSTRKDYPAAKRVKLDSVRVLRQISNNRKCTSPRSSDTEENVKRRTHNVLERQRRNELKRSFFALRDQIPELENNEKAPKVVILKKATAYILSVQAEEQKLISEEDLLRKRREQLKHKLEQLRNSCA
Nuclear respiratory factor 1 (Homo sapiens), sequence (Q16656 whole entry, looked up, the tested form may be a part): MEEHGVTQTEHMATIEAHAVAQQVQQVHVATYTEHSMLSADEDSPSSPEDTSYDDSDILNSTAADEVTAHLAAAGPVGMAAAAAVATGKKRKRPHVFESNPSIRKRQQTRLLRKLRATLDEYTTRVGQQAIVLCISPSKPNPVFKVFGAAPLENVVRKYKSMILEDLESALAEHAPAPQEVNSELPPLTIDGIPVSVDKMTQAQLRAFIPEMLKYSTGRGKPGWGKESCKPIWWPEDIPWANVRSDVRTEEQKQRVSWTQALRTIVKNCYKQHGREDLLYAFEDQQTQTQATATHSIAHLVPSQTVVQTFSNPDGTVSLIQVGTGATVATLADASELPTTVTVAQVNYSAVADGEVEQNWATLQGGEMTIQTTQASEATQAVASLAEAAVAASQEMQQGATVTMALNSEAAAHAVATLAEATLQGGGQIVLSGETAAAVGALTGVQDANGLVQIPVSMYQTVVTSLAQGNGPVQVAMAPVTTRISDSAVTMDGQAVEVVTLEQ
Heat shock factor protein 1 (Homo sapiens), sequence (Q00613 whole entry, looked up): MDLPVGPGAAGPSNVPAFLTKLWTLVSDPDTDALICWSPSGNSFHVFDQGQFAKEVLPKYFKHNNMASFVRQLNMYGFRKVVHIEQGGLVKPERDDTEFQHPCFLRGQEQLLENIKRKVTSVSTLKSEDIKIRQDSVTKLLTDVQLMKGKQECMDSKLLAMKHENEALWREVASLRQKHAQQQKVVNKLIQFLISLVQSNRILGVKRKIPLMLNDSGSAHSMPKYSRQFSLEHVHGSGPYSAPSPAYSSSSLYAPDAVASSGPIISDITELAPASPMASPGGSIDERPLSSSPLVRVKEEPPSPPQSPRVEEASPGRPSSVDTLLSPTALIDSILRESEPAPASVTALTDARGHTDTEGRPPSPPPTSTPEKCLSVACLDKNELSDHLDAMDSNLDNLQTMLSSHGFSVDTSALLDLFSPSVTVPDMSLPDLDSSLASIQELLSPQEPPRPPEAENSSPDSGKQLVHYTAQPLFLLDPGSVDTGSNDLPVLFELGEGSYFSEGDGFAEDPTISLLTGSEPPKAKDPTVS
Nuclear receptor subfamily 1 group I member 2 (Homo sapiens), sequence (O75469 whole entry, looked up, the tested form may be a part): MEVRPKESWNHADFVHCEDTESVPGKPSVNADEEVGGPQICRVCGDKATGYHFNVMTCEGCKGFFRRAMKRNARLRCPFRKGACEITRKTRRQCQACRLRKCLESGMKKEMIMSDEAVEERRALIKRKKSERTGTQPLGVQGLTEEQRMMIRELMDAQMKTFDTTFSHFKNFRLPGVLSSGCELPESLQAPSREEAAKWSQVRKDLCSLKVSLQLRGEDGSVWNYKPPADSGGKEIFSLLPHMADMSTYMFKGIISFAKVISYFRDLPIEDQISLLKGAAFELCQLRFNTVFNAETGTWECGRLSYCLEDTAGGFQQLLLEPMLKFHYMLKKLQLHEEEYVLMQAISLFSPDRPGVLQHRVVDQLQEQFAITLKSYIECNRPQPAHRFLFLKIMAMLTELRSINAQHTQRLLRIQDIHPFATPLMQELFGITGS

Clc1ccccn1
inactive: [1] | [2] | [3] | [4] | [5] | [6] | [7] | [8] | [9] | [10] | [11] | [12] | [13] | [14] | [15] | [16] | [17] | [18]

O=S(=O)(O)c1cccc2ccccc12
inactive: [1] | [2] | [3] | [4] | [5] | [6] | [7] | [8] | [9] | [10] | [12] | [13] | [14] | [15] | [16] | [17] | [18] | [19]

CC/C=C/CCO
inactive: [1] | [2] | [3] | [4] | [5] | [6] | [7] | [8] | [9] | [10] | [11] | [12] | [13] | [14] | [15] | [16] | [17] | [18] | [19] | [20]

C=CCOC(=O)C(=C)C
inactive: [1] | [2] | [3] | [4] | [5] | [6] | [7] | [8] | [9] | [10] | [11] | [12] | [13] | [14] | [15] | [16] | [17] | [18] | [20]

Cc1cc2nc3c(=O)[nH]c(=O)nc-3n(C[C@H](O)[C@H](O)[C@H](O)CO)c2cc1C
inactive: [1] | [2] | [3] | [4] | [5] | [6] | [7] | [8] | [9] | [10] | [12] | [13] | [14] | [15] | [16] | [17] | [18]

NCc1ccccc1
inactive: [1] | [2] | [3] | [4] | [5] | [6] | [7] | [8] | [9] | [10] | [11] | [12] | [13] | [14] | [15] | [16] | [17] | [18] | [20]
